From paper PMC13494018 come the findings set out here.

This assay deals with VTCN1, Q7Z7D3.

Unmarked numbers belong to inactive results. How the calls were made is not given here.

Sequence of VTCN1, Q7Z7D3 (Q7Z7D3 whole entry): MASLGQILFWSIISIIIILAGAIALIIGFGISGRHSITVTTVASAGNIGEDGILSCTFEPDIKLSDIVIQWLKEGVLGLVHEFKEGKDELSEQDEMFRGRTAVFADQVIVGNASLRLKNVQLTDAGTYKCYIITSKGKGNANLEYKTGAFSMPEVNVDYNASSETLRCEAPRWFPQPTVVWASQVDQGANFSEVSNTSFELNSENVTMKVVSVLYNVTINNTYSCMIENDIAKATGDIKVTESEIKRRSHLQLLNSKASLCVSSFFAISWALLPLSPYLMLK

B1: design_599_7ce25d4d-e004-4b84-a16f-baf856d943ab_1925_dldesign_0_cycle1_af2pred (protein)
chain: AQAVLDEAKKAADKAIALANQAIALAKTDLAAGKAKMEEALEELTEADYLADKAAKAGATEEAKKVRDKAKAAIDAARATIKAA
Take B1: the “binding in a display sort” value was “not found”.

B2: design_600_24101276-ad9d-4944-b73e-53bb160363ad_551_dldesign_0_cycle1_af2pred (protein)
chain: GSSAANALADAQRKALKELQAVGKEAEKVSPEAAKKAAEYRDKLLDGETVEEVEAVKEEGLKEVTAMIEKAKAA
Take B2: the “binding in a display sort” value is “not found”.

B3: design_599_7ce25d4d-e004-4b84-a16f-baf856d943ab_1137_dldesign_0_cycle1_af2pred (protein)
chain: GAAAAAAAQEARQAIAEAEFAAAKGDPAAEAALEKAAAAAEKAAAADPEVGAKVKALVDKARAKVAAAKAA
Turning to B3, the “binding in a display sort” value was “not found”.

B4: design_599_7ce25d4d-e004-4b84-a16f-baf856d943ab_2060_dldesign_0_cycle1_af2pred (protein)
chain: SSLDKKIAEEALKTAREGRKKVEELVKAGKYEEALALAKELREKMLKVYEELVKEGGTIEGIQAAFSAAMLMESAESYAKTKLEAAK
Turning to B4, the “binding in a display sort” value is “not found”.

B5: design_600_24101276-ad9d-4944-b73e-53bb160363ad_146_dldesign_0_cycle1_af2pred (protein)
chain: SKIYKLYGELTVEILKEKAEEAVELAKEGKAEEAKKYLKEAYERAKARAERLKEIDPEAGKEALKAVEKTYKEYEKELEKAIKEN
Turning to B5, the “binding in a display sort” value is “not found”.

B6: design_599_7ce25d4d-e004-4b84-a16f-baf856d943ab_1658_dldesign_0_cycle1_af2pred (protein)
chain: EEIQKKNNFLAYAEAAIHAAEAIAKNSDEKTGKALKEEAKKVKEHEDDKEEAIKHLEKAAKIAAGHPGAPILQKRVAKAKAAA
Turning to B6, the “binding in a display sort” value is “not found”.

B7: design_599_7ce25d4d-e004-4b84-a16f-baf856d943ab_2320_dldesign_0_cycle1_af2pred (protein)
chain: SVKSRAESAYVTAAARHAKEKAAADPAYAELYGKVLFGFYDTLDDPSAAEETYALDPELAPKLLEEMEKVGKAAADAELAK
As for B7, the “binding in a display sort” value is “not found”.

B8: design_599_7ce25d4d-e004-4b84-a16f-baf856d943ab_1912_dldesign_0_cycle1_af2pred (protein)
chain: MEKLKELLEKTKELAKKGVEYAKKGDEEKARKYMLEARKYAEEAKKLDPEAGKEAAKIIQEAYEEMAEARFEVN
In the case of B8, the “binding in a display sort” value is “not found”.

B9: design_599_7ce25d4d-e004-4b84-a16f-baf856d943ab_1147_dldesign_0_cycle1_af2pred (protein)
chain: DAEKLMKKAKEYAELAKQAKEKGTPSSAQVAEFHAEIAEELAKKAEELDPKYKKEAEEIKKIAKEAKAVGEKADEEILKKIK
Turning to B9, the “binding in a display sort” value is “not found”.

B10: design_600_24101276-ad9d-4944-b73e-53bb160363ad_358_dldesign_0_cycle1_af2pred (protein)
chain: DALAAGIVAAMREDPARGAAAARNAALQYEDDPAAYEAVKAAALAAAAADPAVAAALAAAFDAAAKEVSA
Regarding B10, the “binding in a display sort” value was “not found”.

B11: design_599_7ce25d4d-e004-4b84-a16f-baf856d943ab_1164_dldesign_0_cycle1_af2pred (protein)
chain: GKEEAYKKAKEAAEKALEKAEKALKLAKEGKIEEAAKELAEAQELRAEAEFYANKSDKEKKEELLKLIEEAKKKIKEARKVAKEKA
With B11, the “binding in a display sort” value was “not found”.

B12: design_600_24101276-ad9d-4944-b73e-53bb160363ad_105_dldesign_0_cycle1_af2pred (protein)
chain: GEEEEKKKKAVEKAKKALEQTKKAADKGTALDPSAKPEFDKIVKEAEKELKKAEEGDAETAKKAAKEAIEEAHKAYELRAEVEAKAIR
For B12, the “binding in a display sort” value was “not found”.

B13: design_599_7ce25d4d-e004-4b84-a16f-baf856d943ab_1182_dldesign_0_cycle1_af2pred (protein)
chain: AAVEAALAAAEAEFDRAAAFARGAAAAAVKNPKTKAFGEEALKKLDALKAEVAAAKADPEAALKAAKAAAAEAEAIMDEALEANAKA
Regarding B13, the “binding in a display sort” value is “not found”.

B14: design_599_7ce25d4d-e004-4b84-a16f-baf856d943ab_1357_dldesign_0_cycle1_af2pred (protein)
chain: EEEERRREERAREAREAAEEAKALAEKVKANPKATQEEIDKLNQLALQAEVAEEAIREGYAVEAAERRAREALEEAKKIAEEAEKKAA
Turning to B14, the “binding in a display sort” value was “not found”.

B15: design_599_7ce25d4d-e004-4b84-a16f-baf856d943ab_1749_dldesign_0_cycle1_af2pred (protein)
chain: MEKEEELKYGEELLKKAREEAKKKIEKAAKEGKIAEGAQEAIQVINEYSFEAAKKAKKEEVKKKIWEKGKEIKKEVVERAKELVKEQE
Regarding B15, the “binding in a display sort” value is “not found”.

B16: design_599_7ce25d4d-e004-4b84-a16f-baf856d943ab_1476_dldesign_0_cycle1_af2pred (protein)
chain: GEELEKLKKRAEKLLEEGKKKAKEDPEEGRKVAKEIRAEGKAHPEGKEAFAKAAAEVYQYIAEEEQKERLKKN
Regarding B16, the “binding in a display sort” value is “not found”.

B17: design_600_24101276-ad9d-4944-b73e-53bb160363ad_768_dldesign_0_cycle1_af2pred (protein)
chain: AEDLKKAIEKIKKEVGEEAAKLVGEALKAKQAAADDPSLAETQLKKVEELEKEAKKLDPKAAKLVSKIKKVVKRMVEN
With B17, the “binding in a display sort” value was “not found”.

B18: design_599_7ce25d4d-e004-4b84-a16f-baf856d943ab_1823_dldesign_0_cycle1_af2pred (protein)
chain: NISEENKKLAAAEQAKFTAEAAIKKVKATTPEEAKKVAEEAIKRLEKLGKVGEEAAKVAKEEIAKLKATAEKVAA
In the case of B18, the “binding in a display sort” value is “not found”.

B19: design_599_7ce25d4d-e004-4b84-a16f-baf856d943ab_1610_dldesign_0_cycle1_af2pred (protein)
chain: DLKEKAKKGIELAKELIEKAKELKKKGDIIGAIAYAERAIHAAEAALKIAKKADPELAKEAKKVLEEAKKELEKIEKE
In the case of B19, the “binding in a display sort” value is “not found”.

B20: design_599_7ce25d4d-e004-4b84-a16f-baf856d943ab_1596_dldesign_0_cycle1_af2pred (protein)
chain: DEEIKKKAEELKKKAEELEKEAETANAEELKKLAEEAIKLASKAAQLAEYAPKELAPYAEEVENYVSDIAVKAIQKRREVEEKEKKE
Turning to B20, the “binding in a display sort” value was “not found”.

B21: design_599_7ce25d4d-e004-4b84-a16f-baf856d943ab_1788_dldesign_0_cycle1_af2pred (protein)
chain: MEEERREEGRRLAEELVEKAKKAKELAKSGEKIEEAKKLLKEAREEAKKAAKAGLLTPEELKEVADAIHEAYEAIAEGEAKK
For the molecule B21, the “binding in a display sort” value is “not found”.

B22: design_599_7ce25d4d-e004-4b84-a16f-baf856d943ab_1731_dldesign_0_cycle1_af2pred (protein)
chain: AAADAKKIQALREKVAEAAALAKDPKTAAEAAKIAKATAKEAKEAAKAATDPAAKKAFAKVAEKAKAVAEEAEKIAKA
In the case of B22, the “binding in a display sort” value was “not found”.

B23: design_599_7ce25d4d-e004-4b84-a16f-baf856d943ab_1166_dldesign_0_cycle1_af2pred (protein)
chain: AEELYEKAKKLLTEAIFGLADGTINEEEALKAIEEGRKAAEELKKLGDEEKAEELERGVRALEDMIEDIRKAE
With B23, the “binding in a display sort” value was “not found”.

B24: design_599_7ce25d4d-e004-4b84-a16f-baf856d943ab_2014_dldesign_0_cycle1_af2pred (protein)
chain: AELKAKAAIARVEFQAENIIEAGKKNGKEAEKIVKAAEETVKKAKEEIEKDPERAWEIAEKYIRELQEKARELIEKA
For the molecule B24, the “binding in a display sort” value was “not found”.

B25: design_599_7ce25d4d-e004-4b84-a16f-baf856d943ab_2004_dldesign_0_cycle1_af2pred (protein)
chain: DARKKAAELFKEAGKLATEAAKASPEEGKKLAEEAVAKVKEAAKVLGRERIGENFIKQIVAGRKSREIAGYQLEARADAIAA
For B25, the “binding in a display sort” value was “not found”.

B26: design_600_24101276-ad9d-4944-b73e-53bb160363ad_591_dldesign_0_cycle1_af2pred (protein)
chain: AEAEYKKAKELLKKAKEALKKNPEEALKLAKEAVEAAKKAAEADPSLAPELGKYAQEALQIISEARFKIS
B26: the “binding in a display sort” value was “not found”.

B27: design_599_7ce25d4d-e004-4b84-a16f-baf856d943ab_1942_dldesign_0_cycle1_af2pred (protein)
chain: KEEIKKIAEEAIEKAENAKTKEQAAEAAKLAAEALKKVGAEKAAKRAEEVAKKAKEGSDSEVPELSKETLILAEQVLFAV
Take B27: the “binding in a display sort” value was “not found”.

B28: design_600_24101276-ad9d-4944-b73e-53bb160363ad_124_dldesign_0_cycle1_af2pred (protein)
chain: NEMKKKAEELQKKARKLREVVKKGPKDAAEAKKAAEEAKKVAEEAEKAIEEDPSADPKTIAKLQRAAFSAEAAAKQLEKWL
On to B28, for which the “binding in a display sort” value is “not found”.

B29: design_599_7ce25d4d-e004-4b84-a16f-baf856d943ab_2019_dldesign_0_cycle1_af2pred (protein)
chain: GEELREKLLKEAEEAVKAAAADVPEMKDRLLAQMEKAKAAPLSKAPTELARLGSLLMAAAFATGSKTAEEAAEIAADAALKLK
Turning to B29, the “binding in a display sort” value was “not found”.

B30: design_599_7ce25d4d-e004-4b84-a16f-baf856d943ab_1383_dldesign_0_cycle1_af2pred (protein)
chain: SEEEKKKKYEEAKKKMEKAGEEALKNVEDGAVVMDALATMREAVHEAEKLSPEYGKEARKLLEKYREEIKKKREEVEKKKAEEEKK
As to B30, the “binding in a display sort” value is “not found”.

B31: design_600_24101276-ad9d-4944-b73e-53bb160363ad_413_dldesign_0_cycle1_af2pred (protein)
chain: ITPEEAKKLMENIAEAAKDMATWNPAAAETIAKSATKRMESIGKKAGIEEEAKKYSEEVKKFAKEVKEKS
As for B31, the “binding in a display sort” value was “not found”.

B32: design_599_7ce25d4d-e004-4b84-a16f-baf856d943ab_2233_dldesign_0_cycle1_af2pred (protein)
chain: SLVANIGQDIRSEAIAKAKLGGAEGAKEGAELAREAAVAFRKLGEASTPELKELAEKAAEIMERVSERLEEEAKRKAA
Turning to B32, the “binding in a display sort” value is “not found”.

B33: design_599_7ce25d4d-e004-4b84-a16f-baf856d943ab_1672_dldesign_0_cycle1_af2pred (protein)
chain: TPSPELAAKITAATDEILELADKNIEEGGENLDEVEKTATEKGKELGMTKLANALIKSAKIGVELQKKTK
For B33, the “binding in a display sort” value was “not found”.

B34: design_599_7ce25d4d-e004-4b84-a16f-baf856d943ab_1363_dldesign_0_cycle1_af2pred (protein)
chain: GEAEKAARYLKLAEELAAEVKKNYDNAEKLKEIAREAREAAKEAPESVKPVLAKVAQDAYEARAEAERNASLN
In the case of B34, the “binding in a display sort” value is “not found”.

B35: design_599_7ce25d4d-e004-4b84-a16f-baf856d943ab_1969_dldesign_0_cycle1_af2pred (protein)
chain: MKVEEEVKKTKKVAEEAIKRAEEERKKASPELKEETEEVIKKAKEYMEKAEKAVKEGDYEKAKEYAKKMATYASELIALVNAIKH
As for B35, the “binding in a display sort” value is “not found”.

B36: design_599_7ce25d4d-e004-4b84-a16f-baf856d943ab_1590_dldesign_0_cycle1_af2pred (protein)
chain: MEEAVKKVKELGKEALKRIEEAGKGTPEELEKKSAEVAKEFDAKVEELASKSSPEAAKAILEEAAKARKEMQETYKKALEQAKKNA
As for B36, the “binding in a display sort” value is “not found”.

B37: design_599_7ce25d4d-e004-4b84-a16f-baf856d943ab_2071_dldesign_0_cycle1_af2pred (protein)
chain: GKAKEIAKKGAEELGKALGEEAKVDADIAAEQAEMQPTPELMAEAFKRGAKRIGEKTGKLEKAEEVAKKTVKAIKE
Take B37: the “binding in a display sort” value was “not found”.

B38: design_599_7ce25d4d-e004-4b84-a16f-baf856d943ab_1149_dldesign_0_cycle1_af2pred (protein)
chain: DVLEKMKELVKEIIEAASKLSPDIAKIFEAAGKVALKKYEEDPEAGIKGAQKLAAVGARVALPDKEAAERLKELAKEVA
As for B38, the “binding in a display sort” value was “not found”.
